The panel holds about 83,000 compounds, 20% with a hit somewhere; the sample as a whole holds those more often.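 Testing used 96-well plates and a 48-hour single-concentration exposure. Example: -40 means 40% of the starting cells died.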 A number with no mark means an inactive call. Active and inactive are the calls of the source. How the source made its calls: active means growth percent below 10; inactive means the rest.

This experiment relates to MDA-MB-468 breast. The experiment is described as follows: NCI-60 one-dose screen, 48 h (100 = growth as untreated, 0 = no growth, -100 = all killed). As to conditions: 10 µM unless noted.
For the molecule `COc1ccc(C(=O)OC2C(OC3C(O)COC(O[C@H]4C[C@H]5[C@@H]6CC=C7C[C@@H](O)CC[C@]7(C)[C@H]6CC[C@]5(C)[C@H]4[C@H](C)C(=O)CCC(C)C)C3OC(C)=O)OCC(O)C2O)cc1` (stereo partly specified), the growth was -34.1% (active).

With `O=C(CCCC(=O)N/N=C/c1cc(Cl)ccc1O)N/N=C\c1cc(Cl)ccc1O`, the growth was 10.3%.

Take `COc1ccc(C(=O)/C=C/c2ccc(Cl)cc2)cc1S(N)(=O)=O`: the growth is 57.3%.

Turning to `CCN(CC)c1ccc(/C=C2/NC(=O)NC2=O)cc1`, the growth is 37.8%. With `O=C(c1nc2ccccc2[nH]1)C1C(c2ccc(Br)cc2)C2CC3CCCC[C@H]3N2[C@@]12C(=O)Nc1cc(Cl)ccc12` (stereo partly specified) the figure was 12.5%; with `CCCC(=O)Oc1ccc(/C(=C(\C)c2ccc(OC)cc2)c2ccc(OCCN3CCCCC3)cc2)cc1`, 68.6%; with `COc1ccc(C(=O)NC(=O)Nc2ccc3c(c2)NC(=O)/C3=C\c2[nH]c(C)c(C(=O)O)c2C)c(F)c1`, 12.3%. Turning to `COc1ccc(-c2cc(-c3cccc(NS(C)(=O)=O)c3)nc(N)c2C#N)cc1`, the growth is 0.11% (active). As for `O=C(O)c1c([N+](=O)[O-])cnc2ccccc12`, the growth is 112%. Take `N#C/C(=N\Nc1ccc(Cl)cc1)C(=O)C1CC1`: the growth was 27.1%.

In the case of `COc1ccc(-c2nc3sc(-c4ccccc4)c(-c4ccccc4)n3c2/C=C/c2ccc(F)cc2)cc1`, the growth is 82.7%. For the molecule `O=[N+]([O-])c1cccc(-c2nc3sccn3c2-c2ccnc(NCCCNS(=O)(=O)c3cccc(F)c3)n2)c1`, the growth is -13.8% (active). Then `CC1Cc2ccccc2O1` (stereo unspecified), with 120%; and `CCOC(=O)C1=C(C(=O)c2ccc(Br)cc2)C(c2ccc(Br)cc2)NC(=S)N1` (stereo unspecified), with 103%.

Consider `Cn1cc(-c2nc(-c3c[nH]c4ccncc34)cs2)c2cc(F)ccc21`, for which the growth is -72.8% (active). As for `COc1c(B(O)O)cccc1-c1nc2ccc3[nH]ncc3c2c2c1CCCC2`, the growth was 34%.

Take `O=c1[nH]c2ccccc2cc1-c1nc2ccncc2[nH]1`: the growth was 75%.

As for `Oc1ccc(/C=N\Nc2ccccn2)c(O)c1`, the growth was 9.5% (active). As to `CC(=O)/C(=C/c1ccc([N+](=O)[O-])cc1)C(=O)c1ccccc1`, the growth is 114%.

On to `Cc1cc2nc3c4cccc(O)c4n(CCN(C)C)c3nc2cc1C`, for which the growth was 0.835% (active). Consider `COc1cc(-c2nn(-c3ccc(NC(=O)c4cc(Cl)cc(Cl)c4)cc3)cc2-c2ccncc2)ccc1Cl`, for which the growth was 89.2%. For `CN1CCN(CCNC(=O)c2cccc(CN3c4cccc5c4C(=Cc4cccnc43)N(C)C5=O)c2)CC1`, the growth was 24.4%. Consider `O=C(NNc1nc2cc(F)cc(F)c2n2cccc12)c1ncccn1`, for which the growth is 3.64% (active). As to `C=C1c2c(Cl)ccc(O)c2C(O)=C2C(=O)[C@]3(O)C(O)=C(C(N)=O)C(=O)[C@@H](N(C)C)[C@@H]3[C@@H](O)[C@H]12`, the growth is -4.52% (active). With `CC1(C)CC(=O)C=C(N)C1`, the growth was 90.5%. In the case of `CCCCCN1C(=O)/C(=c2\sc3n(c2=O)C2C(NN=3)N(CC)C(=O)N2CC)c2ccccc21` (stereo unspecified), the growth is 5.08% (active). Regarding `COc1ccc(/C(=C/c2cc(OC)c(OC)c(OC)c2)[N+](=O)[O-])cc1`, the growth is -75.2% (active). As for `Cn1cc(-c2nonc2-c2c[nH]c3ccccc23)c2cc(Br)ccc21`, the growth was 59.5%.

`C=CCn1c(SCC(=O)Nc2ccc(C(=O)/C=C/c3ccc(OC)cc3)cc2)nnc1-c1ccccc1`: the growth was 93.9%. On to `CSc1cccc(NC(=O)Nc2nc3c(C)cccc3s2)c1`, for which the growth was 84.6%. Then `CC(=O)O[C@@]12CO[C@@H]1C[C@H](O)[C@@]1(C)C(=O)[C@H](O)C3=C(C)[C@@H](OC(=O)[C@H](O)[C@@H](NC(=O)OC(C)(C)C)c4ccccc4)C[C@@](O)([C@@H](OC(=O)c4ccccc4)C12)C3(C)C` (stereo partly specified), with 3.09% (active). Then `CS(=O)(=O)Nc1cc(-c2ccc3ncc(C#N)c(N[C@H](CO)c4ccccc4)c3c2)cnc1Cl`, with 14.5%. Then `Nc1c(C(=O)Nc2ccccc2Cl)sc2nc3c(cc12)C(O)CCC3` (stereo unspecified), with 25.7%; and `COc1cc(C2CC(=O)Nc3c2c(C)nn3-c2nc3ccccc3[nH]2)c(OC)c2c1OCO2` (stereo unspecified), with 36.7%. For `COc1cc(-c2ccc(-c3ccc(C(=N)N)cc3)s2)cc(OC)c1OC`, the growth is -22.8% (active).

On to `O=C(Nn1c2c(sc1=Nc1ccccc1)C(=O)c1ccccc1C2=O)c1cc2ccc1CCc1ccc(cc1)CC2`, for which the growth was 105%.

These data come from PubChem BioAssay (NCI).
